# PubChem BioAssay (NCI)
# Compounds without any hit were thinned out: in the full panel of roughly 83,000, 20% have a hit.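 Cells were grown in 96-well plates and exposed to the test compound at a single concentration for 48 hours; results are reported as percent growth, with values below 10 considered active.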 Unmarked numbers belong to inactive results. Calls of active or inactive are those of the source.
# What was measured:
# Test in all cases: NCI-60 one-dose screen, 48 h (100 = growth as untreated, 0 = no growth, -100 = all killed)
# Settings in all cases: 10 µM unless noted
# NCI-H23 lung = tested on: NCI-H23 lung
# NCI-H226 lung = tested on: NCI-H226 lung
# NCI-H322M lung = tested on: NCI-H322M lung
# HOP-62 NSCLC = tested on: HOP-62 NSCLC
# NCI-H460 lung = tested on: NCI-H460 lung
# HOP-92 NSCLC = tested on: HOP-92 NSCLC
# NCI-H522 lung = tested on: NCI-H522 lung
# A549/ATCC NSCLC = tested on: A549/ATCC NSCLC
# 786-0 renal = tested on: 786-0 renal
# COLO 205 colon = tested on: COLO 205 colon
# DU-145 prostate = tested on: DU-145 prostate
# K-562 leukemia = tested on: K-562 leukemia
# MALME-3M melanoma = tested on: MALME-3M melanoma
# MDA-MB-231 breast = tested on: MDA-MB-231 breast
# RXF 393 renal = tested on: RXF 393 renal
# SF-268 CNS = tested on: SF-268 CNS
# SF-295 CNS = tested on: SF-295 CNS
# SF-539 CNS = tested on: SF-539 CNS
# UACC-257 melanoma = tested on: UACC-257 melanoma
# M14 melanoma = tested on: M14 melanoma
SMILES,growth (NCI-H23 lung),growth (NCI-H226 lung),growth (NCI-H322M lung),growth (HOP-62 NSCLC),growth (NCI-H460 lung),growth (HOP-92 NSCLC),growth (NCI-H522 lung),growth (A549/ATCC NSCLC),growth (786-0 renal),growth (COLO 205 colon),growth (DU-145 prostate),growth (K-562 leukemia),growth (MALME-3M melanoma),growth (MDA-MB-231 breast),growth (RXF 393 renal),growth (SF-268 CNS),growth (SF-295 CNS),growth (SF-539 CNS),growth (UACC-257 melanoma),growth (M14 melanoma)
COc1cc2c(cc1-c1c(C)noc1C)ncc1nc(C3CCCCC3)n([C@H](C)COC(F)F)c12,59.9%,53.5%,40.3%,39.4%,53.2%,34.9%,25.2%,33.4%,48.7%,24.7%,63.8%,24.6%,69.3%,41.9%,52.6%,58.8%,52.4%,34.7%,31.4%,39.9%
CC(C)(C)c1cc(C(C)(C)C)cc(S(=O)(=O)Nc2cc3ccccc3cc2C(=O)NCCN)c1,85.7%,73.8%,64.2%,83.1%,-20.3% (active),50%,48%,38.6%,86.3%,-85.6% (active),22.5%,-37% (active),55%,5.92% (active),29.1%,69.3%,12.4%,96%,81%,-59.9% (active)
CCCN1CCN(c2ccc3nc(-c4ccc5nc(-c6ccc(OCC)cc6)[nH]c5c4)[nH]c3c2)CC1,19.5%,65.1%,60.6%,55.7%,-76.8% (active),39.3%,-3.11% (active),-71.4% (active),16.3%,-32% (active),21.2%,-47.4% (active),0.636% (active),84.8%,-31.3% (active),68.6%,41.4%,58.3%,39.7%,-27.2% (active)
CCCSc1ccc2nc(NC(=O)OC)[nH]c2c1,24%,23.2%,60.1%,35.2%,6.79% (active),33.6%,-35.7% (active),16.5%,31%,5.29% (active),16.1%,14.7%,42%,18.8%,-4.86% (active),44.8%,-2.45% (active),4.44% (active),59.3%,0.47% (active)
CC1=C/C(=C(\c2ccc(N(C)C)cc2)c2ccc([N+](C)(C)C)cc2)C=CC1=[N+](C)C,80.4%,88.4%,104%,37%,74.9%,56.5%,97.2%,29.2%,94.7%,66%,51.5%,37.5%,120%,93.9%,76.6%,92%,48.4%,78.6%,99.8%,77.5%
C=C(C)[C@@H]1CC[C@]2(C(N)=O)CC[C@]3(C)[C@H](CC[C@@H]4[C@@]5(C)C/C(=C/c6ccco6)C(=O)C(C)(C)[C@@H]5CC[C@]43C)[C@@H]12,98%,95.8%,98.9%,98.5%,96%,103%,78.8%,86.6%,95.3%,113%,92.6%,80.1%,87%,94.5%,94.2%,90.9%,90.2%,98.6%,97.8%,85.1%
COc1ccc(-n2nc(C)c3c(Nc4ccc(NC(=O)Nc5c(Cl)cccc5Cl)cc4)ncnc32)cc1,52.1%,37.2%,57.7%,50.3%,50.4%,43.9%,58%,44.6%,55.2%,70.1%,51.4%,79.1%,31.3%,30.6%,26.2%,59.4%,85.2%,30%,53%,82.2%
CC1=C[C@H]2c3c(c(O)c(O)c4oc5c(C)cccc5c(=O)c34)[C@H](c3cc(O)c(O)c4oc5c(C)cccc5c(=O)c34)[C@H]2C(C)(C)C1,-15.2% (active),0.242% (active),21.5%,9.87% (active),-44.3% (active),20.9%,3.27% (active),11.9%,-3.44% (active),16.3%,23.9%,2.97% (active),18.9%,23.7%,21.5%,-1.07% (active),-32.4% (active),-18.5% (active),23.4%,13.7%
CSc1nc(Nc2cccc(NC(=O)/C(C#N)=C/c3c(Cl)cccc3Cl)c2)c(C#N)c(-c2cccc([N+](=O)[O-])c2)n1,57.9%,64.9%,85.5%,89.7%,71.7%,59.8%,38.8%,92%,54%,76%,58%,20.4%,96.5%,52.5%,68.3%,59.6%,92%,65.2%,73.5%,22.6%
Cc1nn(-c2cc(=O)[nH]c3ccccc23)c(N)c1C#N,106%,91.4%,97%,100%,104%,106%,95.6%,107%,105%,123%,107%,105%,108%,103%,112%,97.7%,100%,95%,110%,106%
O=C1NC(=S)NC(=O)C1CC(=O)n1c(-c2ccccc2)nc2ccccc21,97.2%,86.1%,94%,79.9%,101%,108%,96.9%,97.7%,104%,111%,113%,98.6%,93%,88%,110%,93.8%,96.3%,94.1%,111%,99%
COc1cccc(-c2nc3sccn3c2-c2ccnc(NCCNS(=O)(=O)c3ccccc3)c2)c1,18.9%,18.7%,58.3%,36.8%,20%,21.9%,29.8%,10.3%,38.9%,21.6%,20.5%,11.1%,43.1%,58.9%,47.5%,31.9%,10.8%,66.9%,42.5%,22.5%
O=C(N/N=C/c1c[nH]c2ccccc12)c1cc(-c2ccccc2)on1,93.6%,87.6%,82.9%,98.8%,98.1%,92.1%,75%,96.7%,97.9%,113%,100%,55.4%,94.8%,89.4%,97.8%,85.9%,98.2%,84.6%,102%,88.6%
Cn1c(=O)[nH]c(=O)c2nc(CCC(=O)NCCC(=O)O)c(=O)[nH]c21,97.5%,88.3%,100%,105%,103%,98.2%,96.5%,103%,109%,109%,113%,104%,98.9%,110%,112%,98.2%,102%,95.7%,101%,111%
C=CC(=O)Nc1cccc(-c2nc(SC)nc(NCCN3CCOCC3)c2C#N)c1,92.5%,97.1%,94.2%,99.9%,101%,76.1%,76%,101%,87.5%,114%,94.7%,87.7%,89.6%,87.9%,89.7%,83.8%,106%,93.3%,94.1%,89.9%
